Results from the supplement of paper PMC5662767.
Where a name gives a salt, the structure may show the parent alone.

System: Drosophila S2 cl14 SmoIP sensor cells
Assay: normalized SmoIP GFP fluorescence (untreated unstimulated = 0%, untreated Hh-stimulated = 100%); higher = more Smo activation sensor fluorescence
Details: compound concentration: 2 uM, 24 h
[1] = stimulation: Hh conditioned medium (+Hh)
[2] = stimulation: mock conditioned medium (-Hh)
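Note: flow cytometry read-out as median GFP intensity of gated cells, compounds added 30 min before Hh-conditioned or mock medium, mock-treated cells serving as unstimulated baseline.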

Compound | normalized SmoIP GFP fluorescence [1] [%] | normalized SmoIP GFP fluorescence [2] [%]
COc1ccnc2[nH]cc(C(=O)C(=O)N3CCN(C(=O)c4ccccc4)C[C@H]3C)c12 | 142 | 15.4
Nc1ccn([C@H]2CC[C@@H](CO)O2)c(=O)n1 [Zalcitabine] | 114 | -12.4
O=C(O)Cn1nnc(-c2cc(N3CCC(Oc4cc(F)ccc4Br)CC3)no2)n1 | 80.4 | 13.3
c1ccc2c(CCNc3ccc(Nc4ccncc4)cc3)c[nH]c2c1 | 106 | 10.7
COc1cc(OC)c(NC(=O)Nc2cc(C)on2)cc1Cl | 114 | -5.98
O=C(/C=C/c1ccc(O)c(O)c1)c1ccc(O)cc1O [butein] | 77.1 | 3.58
CC(C)CN(C[C@@H](O)[C@H](Cc1ccccc1)NC(=O)O[C@H]1CO[C@H]2OCC[C@H]21)S(=O)(=O)c1ccc(N)cc1 [Darunavir-Ethanolate(Prezista)] | 101 | -5.54
CC(C)c1cc(C(C)C)c(CC(=O)NS(=O)(=O)Oc2c(C(C)C)cccc2C(C)C)c(C(C)C)c1 [Avasimibe(CI-1011)] | 111 | -15.8
Cn1c(N2CCCCS2(=O)=O)nc(C(=O)NCc2ccc(F)cc2)c(O)c1=O | 99.7 | -2.42
O=C1c2ccc(Nc3ccc(F)cc3F)cc2CCc2ccc(OC[C@H](O)CO)cc21 [skepinone-l] | 101 | -4.13
Oc1c2ccccc2c2c3c(cccc13)N=N2 | 121 | 66
Cc1cc(C)c2c(c1)[C@@H](N(Cc1cc(C(F)(F)F)cc(C(F)(F)F)c1)c1nnn(C)n1)CCCN2CC1CCC(C(=O)O)CC1 (some centres not stated) | 105 | -5.15
COc1cc(N2CCC(N3CCN(C)CC3)CC2)ccc1Nc1ncc(Cl)c(Nc2ccccc2S(=O)(=O)C(C)C)n1 | 109 | 10.2
CC(C)(C)OC(=O)N[C@H]1CCCCC/C=C\[C@@H]2C[C@@]2(C(=O)NS(=O)(=O)C2CC2)NC(=O)[C@@H]2C[C@@H](OC(=O)N3Cc4cccc(F)c4C3)CN2C1=O [Danoprevir] | 111 | 13
Cc1ccc(S(=O)(=O)c2ccc([N+](=O)[O-])o2)cc1 | 144 | 21.3
CN(NC(=O)CC(=O)NN(C)C(=S)c1ccccc1)C(=S)c1ccccc1 [Elesclomol] | 145 | 17.1
CCNC(=O)c1[nH]nc(-c2cc(Cl)c(O)cc2O)c1-c1ccc(OC)cc1 | 188 | 23.1
CCN(CC)CCCCNc1ncc2cc(-c3cc(OC)cc(OC)c3)c(NC(=O)NC(C)(C)C)nc2n1 | 123 | 8.79
CN1CCc2c(c3ccccc3n2Cc2ccc(C(=O)NO)cc2)C1 [tubastatin-a] | 108 | -3.05
CNC(=O)c1nn(C)c2c1C(C)(C)Cc1cnc(Nc3ccc(N4CCN(C)CC4)cc3)nc1-2 | 107 | -11.7
Nc1ccccc1NC(=O)c1ccc(CNc2nccc(-c3cccnc3)n2)cc1 [MGCD0103(Mocetinostat)] | 214 | 9
CN(c1ncccc1CNc1nc(Nc2ccc3c(c2)CC(=O)N3)ncc1C(F)(F)F)S(C)(=O)=O | 196 | 39.3
C[C@H]1[C@H](C)CC[C@]2(C(=O)O)CC[C@]3(C)C(=CC[C@@H]4[C@@]5(C)C[C@@H](O)[C@H](O)[C@@](C)(CO)[C@@H]5CC[C@]43C)[C@H]12 [Asiatic-acid] | 143 | -15.4
Cc1c(Cl)cccc1Nc1ccccc1C(=O)O [tolfenamic-acid] | 88.3 | -15.3

Compound | normalized SmoIP GFP fluorescence [1] [%] | normalized SmoIP GFP fluorescence [2] [%]
CN1[C@@H]2CC[C@H]1C[C@@H](OC(c1ccccc1)c1ccccc1)C2 [benztropine-mesylate] | 113 | -0.662
O=C(O)c1ccc(C=C2SC(=S)N(c3cccc(C(F)(F)F)c3)C2=O)cc1 [cftrinh-172] | 121 | 2.24
NC(=O)c1ccc(I)c([N+](=O)[O-])c1 | 115 | -5.22
Cc1cccc(Nc2ccccc2C(=O)O)c1C [mefenamic-acid] | 111 | -1.23
Cc1cnc(NC(=O)Nc2cc(Br)c(C)cc2OC[C@@H]2CNCCO2)cn1 | 112 | -14.5
CC(C)(C)NS(=O)(=O)c1cncc(-c2cc(F)c3nc(N)nn3c2)c1 | 104 | -4.47
COc1ccc([C@H]2CNC(=O)C2)cc1OC1CCCC1 [sRolipram] | 102 | -4.08
Cn1c(=O)cc(N2CCC[C@@H](N)C2)n(Cc2cc(F)ccc2C#N)c1=O [trelagliptin] | 104 | 3.18
CCCCNc1ccc(C(=O)OCCN(C)C)cc1 [tetracaine-hydrochloride-pontocaine] | 117 | -6.34
COCCc1ccc(OCC(O)CNC(C)C)cc1 (configuration not stated) [metoprolol-tartrate] | 138 | -9.85
Nc1nnc(-c2cccc(Cl)c2Cl)c(N)n1 [lamotrigine] | 101 | -3.5
Cc1cnc(-c2cc(N3CCN(C(=O)CCS(C)(=O)=O)CC3)ncc2Cl)c(C)c1 | 102 | -1.63
CC[C@H](C)C(=O)O[C@@H]1C[C@@H](C)C=C2C=C[C@H](C)[C@@H](CC[C@@H]3C[C@@H](O)CC(=O)O3)[C@H]21 [lovastatin-mevacor] | 123 | -14.7
O=C(c1ccc(/C=C/c2n[nH]c3ccccc23)cc1)N1CCNCC1 | 83 | -1.34
CC(=O)OCC[N+](C)(C)C [Acetylcholine-chloride] | 104 | -16.8
O=C(/C=C/c1cccc(S(=O)(=O)Nc2ccccc2)c1)NO [Belinostat] | 189 | 54.6
Oc1cccc(-c2nc(N3CCOCC3)c3oc4ncccc4c3n2)c1 | 85.1 | 4.26
C=C(C)[C@@H]1CC[C@]2(C(=O)O)CC[C@]3(C)[C@H](CC[C@@H]4[C@@]5(C)CC[C@H](O)C(C)(C)[C@@H]5CC[C@]43C)[C@@H]12 [betulinic-acid] | 97 | -2.93
CCOC(=O)c1ccc(NC2CCCCC2)c(N)c1 [ferrostatin-1-fer-1] | 116 | -3.05
COc1ccc(-c2ccc3c(N4CCOC[C@@H]4C)nc(N4CCOC[C@@H]4C)nc3n2)cc1CO | 61.4 | -2.96
Nc1nc(Nc2ccc(S(N)(=O)=O)cc2)nn1C(=O)c1c(F)cccc1F | 205 | 67.9
OCCn1cc(-c2ccc3c(c2)CC/C3=N\O)c(-c2ccncc2)n1 | 97.5 | 0.274
Nc1nc(N)c2nc(-c3cccc(O)c3)c(-c3cccc(O)c3)nc2n1 | 110 | -5.01
CC(C(=O)O)c1ccc2c(c1)CC(=O)c1ccccc1S2 (configuration not stated) [zaltoprofen] | 111 | -1.97

Compound | normalized SmoIP GFP fluorescence [1] [%] | normalized SmoIP GFP fluorescence [2] [%]
Cn1c(=O)c2[nH]cnc2n(C)c1=O [Aminophylline(Truphylline)] | 98.8 | -6.51
CC(=O)Nc1cccc(N2C(=O)N(C3CC3)C(=O)C3C(Nc4ccc(I)cc4F)N(C)C(=O)C(C)C32)c1 (configuration not stated) | 140 | -4.08
CC(=O)O[C@]1(C(C)=O)CC[C@H]2[C@@H]3C[C@H](C)C4=CC(=O)CC[C@]4(C)[C@H]3CC[C@@]21C [Medroxyprogesterone-acetate] | 116 | -1.83
CC(=O)Nc1nc2c(Oc3cc(-c4ccc(C(F)(F)F)cc4)ncn3)cccc2s1 | 111 | -4.7
CCCNS(=O)(=O)Nc1ncnc(OCCOc2ncc(Br)cn2)c1-c1ccc(Br)cc1 [macitentan] | 126 | 15.2
Cn1c(Nc2ccc(C(F)(F)F)cc2)nc2cc(Oc3ccnc(-c4ncc(C(F)(F)F)[nH]4)c3)ccc21 | 183 | 2.32
COC1=C2C[C@@H](C)C[C@H](OC)[C@H](O)[C@@H](C)/C=C(\C)[C@H](OC(N)=O)[C@@H](OC)/C=C\C=C(/C)C(=O)NC(=CC1=O)C2=O [geldanamycin] | 209 | 46.6
CNC[C@H](O)c1cccc(O)c1 [Phenylephrine-hydrochloride] | 108 | -14.9
O=C(Nc1ccccc1Br)N[C@@H]1CCN(c2ccc(C(F)(F)F)cn2)C1 | 137 | -2.82
CN1C(=O)C(Cc2c[nH]c3ccccc23)NC1=S (configuration not stated) [necrostatin-1] | 134 | -16.1
CN(C[C@@H]1COCCO1)S(=O)(=O)Nc1ccc2ccc3ncc(-c4cnn(C)c4)cc3c(=O)c2c1 | 79.1 | 16.3
Nc1cccc2c1CN(C1CCC(=O)NC1=O)C2=O (configuration not stated) [Lenalidomide] | 115 | 28.7
O=C(/C=C\n1cnc(-c2cc(C(F)(F)F)cc(C(F)(F)F)c2)n1)N1CC(F)(F)C1 | 118 | -0.264
O=C(O)Cc1cccc(OCCCN(Cc2cccc(C(F)(F)F)c2Cl)CC(c2ccccc2)c2ccccc2)c1 | 130 | -0.116
COC(=O)C1=C(C)NC(C)=C(C(=O)OCCN2CCN(C(c3ccccc3)c3ccccc3)CC2)C1c1cccc([N+](=O)[O-])c1 (configuration not stated) [Manidipine(Manyper)] | 118 | 3.85
Cc1cc(Nc2nc(N[C@@H](C)c3ccc(F)cc3)c(C#N)cc2F)n[nH]1 | 109 | -9.04
CCC(=O)NCC[C@@H]1CCc2ccc3c(c21)CCO3 [Ramelteon] | 95.6 | -0.588
CCCc1nn(C)c2c(=O)[nH]c(-c3cc(S(=O)(=O)N4CCN(C)CC4)ccc3OCC)nc12 [Sildenafil-citrate] | 76.3 | -1.88
COc1ccc(-n2nc(C(N)=O)c3c2C(=O)N(c2ccc(N4CCCCC4=O)cc2)CC3)cc1 | 102 | -1.56
CC(=O)/N=c1/sc(S(N)(=O)=O)nn1C [methazolamide] | 111 | -2.48
CN(C)C1CCN(C(=O)c2ccc(NC(=O)Nc3ccc(-c4nc(N5CCOCC5)nc(N5CCOCC5)n4)cc3)cc2)CC1 | 53 | -21.4
Cc1cc(F)c(Nc2ncnc3cc(OCc4ccccc4)ccc23)cc1O | 104 | -3.39
Cn1c(=O)c(F)c(Nc2ccc(I)cc2F)c2c(=O)n(C[C@@H](O)CO)cnc21 | 262 | 47.8
